# Hits are enriched below; roughly 2% of the tested compounds scored in any of these assays.
# Jurkat NFkB inh: lowers PMA/ionomycin-induced NF-kB signal in Jurkat cells | PMA/ionomycin-induced NF-kB luciferase reporter, luminescence | inhibition, % at 4 µM | actives 0.53% (n = 330,000) | AID 435003; in the data active = inhibition above about 50%
# 697 NFkB inh: inhibitors of the PMA/ionomycin-induced NF-kB reporter in 697 B cells; 697 B-cell NF-kB luciferase reporter, 16 h; inhibition, % at 4 µM; actives 0.33% (n = 330,000); in the data active = inhibition above about 35%
# GalR3 antag: antagonists of human GalR3; O60755; HEK293 GalR3-CNG cAMP membrane potential fluorescence; galR3 body fused to GalR1 C-terminus; inhibition, % at 3 µM; actives 0.44% (n = 360,000);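 active = inhibition above the screen-wide average plus 3 SD, cut at about 13% in these data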;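 note: forskolin and galanin both at EC90 stimulate the cells; cAMP rise reported by CNG channel membrane potential dye signal; 0% = forskolin plus galanin with DMSO and 100% = forskolin alone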
# Target sequence (O60755 1-299 limits assumed): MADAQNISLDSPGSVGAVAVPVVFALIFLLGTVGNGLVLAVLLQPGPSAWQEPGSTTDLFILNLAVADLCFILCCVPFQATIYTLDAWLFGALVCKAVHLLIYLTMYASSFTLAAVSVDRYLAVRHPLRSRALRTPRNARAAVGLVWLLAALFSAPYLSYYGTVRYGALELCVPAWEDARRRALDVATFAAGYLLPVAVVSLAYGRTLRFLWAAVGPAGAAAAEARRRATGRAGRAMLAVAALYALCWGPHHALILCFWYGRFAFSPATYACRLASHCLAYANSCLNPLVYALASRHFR
# Gli-Sufu antag: blocks Gli-Sufu signaling in a luciferase reporter; inhibition, % at 5 µM; Sufu-KO-LIGHT fibroblasts, Gli luciferase reporter luminescence; actives 0.74% (n = 340,000);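 active = inhibition above about 55%, limit read from the data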;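 note: 0% = DMSO-treated cells and 100% = wells with medium but no cells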
# COUP-TFII inh: NR2F2 (human) inhibition, primary screen. P24468. HEK293T NGFI-A luciferase reporter, luminescence. inhibition, % at 8.6 µM. actives 0.7% (n = 370,000);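 active = inhibition above a per-plate cutoff, mean inhibition of test wells between control levels plus 3 SD, cut at about 38% in these data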;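 note: cells cotransfected with COUP-TFII expression vector driving the NGFI-A reporter; 0% = median of COUP-TF2 test wells and 100% = reporter-only cells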
# Target sequence (P24468 whole entry, looked up): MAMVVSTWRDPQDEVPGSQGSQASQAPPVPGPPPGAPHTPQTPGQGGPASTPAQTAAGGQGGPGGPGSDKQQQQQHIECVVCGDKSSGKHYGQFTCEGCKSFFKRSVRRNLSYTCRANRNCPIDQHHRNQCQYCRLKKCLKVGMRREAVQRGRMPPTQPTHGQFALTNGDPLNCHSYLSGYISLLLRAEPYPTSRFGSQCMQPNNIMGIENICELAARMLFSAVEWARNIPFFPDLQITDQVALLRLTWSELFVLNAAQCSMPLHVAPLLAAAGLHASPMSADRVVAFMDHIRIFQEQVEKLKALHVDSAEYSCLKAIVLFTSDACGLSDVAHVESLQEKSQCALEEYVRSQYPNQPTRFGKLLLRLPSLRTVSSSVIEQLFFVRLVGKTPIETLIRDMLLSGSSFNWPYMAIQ
# Jurkat NFkB conf: lowers PMA/ionomycin-induced NF-kB signal in Jurkat cells. Jurkat NF-kB luciferase, 16 h. actives 27% (n = 2,700). shares compounds with Jurkat NFkB inh. AID 435020. inhibition, % at 4 µM;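 active = inhibition reaching about 45% at 4 µM in either replicate, limit read from the data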;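 note: plate controls were PMA/ionomycin stimulated DMSO wells for no effect and unstimulated DMSO wells for full effect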
# * = called active by the depositor; · = no result shown.
SMILES,Jurkat NFkB inh,697 NFkB inh,GalR3 antag,Gli-Sufu antag,COUP-TFII inh,Jurkat NFkB conf
O=C(Nc1nc2ccccc2[nH]1)c1cccc(F)c1,-150.3,-190.2,-7.8,-19.3,-40.2,-107.1
CC(C)(C)c1csc(Sc2ccc([N+](=O)[O-])cn2)n1,81.4*,3.8,-1.2,5.5,-15.8,39.7
Nc1nc(-c2ccc3ccccc3c2)cs1,-158.6,-113.5,-4.8,-98.2,-18.8,-19.8
COC(=O)[C@]12C[C@H](CC(=O)NCCCCc3ccccc3)C(=O)N(Cc3ccco3)C1=C[C@H](COCc1ccccc1)O[C@@H]2C,·,·,·,·,-7.0,·
O=C(Nc1cccc(C(=O)Nc2cccc(Br)c2)c1)c1ccccc1,-26.8,-37.9,-3.0,2.6,-18.6,·
CCN(c1ccccc1)S(=O)(=O)c1ccc(C(=O)NC2CCN(Cc3ccccc3)CC2)cc1,73.9*,27.5,·,47.0,·,65.3*
CCCC[C@@H]1C(=O)N2N=Cc3ccccc3[C@H]2N2N=Cc3ccccc3[C@@H]12,·,·,·,·,8.5,·
COC(=O)c1c(-c2cccnc2)csc1NC(=O)c1cc(C)on1,-174.1,-209.9,-6.4,-49.9,-34.0,-89.5
c1ccc(-c2noc(-c3ccc4c(c3)OCO4)n2)nc1,68.0*,8.0,-1.4,49.8,6.2,69.2*
COc1ccc(N2CCN(CCNS(=O)(=O)c3ccccc3[N+](=O)[O-])CC2)cc1,·,·,·,·,11.1,·
Cc1ccc(S(=O)(=O)n2ccc(-c3c(-c4ccccc4)noc3C)n2)cc1,·,·,·,·,14.3,·
Clc1ccc(OCc2nc(-c3ccncc3)no2)c(Br)c1,-165.7,-196.1,1.7,-102.3,-36.8,-96.2
COc1ccc(CNC2CCC23CCCCC3)cc1OC (stereo not given),·,·,·,·,4.7,·
Cc1nnc(SCC(=O)Nc2nsc(-c3ccc(C(C)(C)C)cc3)n2)s1,-153.2,-136.4,-0.4,-64.5,-47.4,-81.6
Cc1cccc(N2CCN(C(=O)c3c(-c4ccccc4Cl)noc3C)CC2)c1C,67.0*,-4.9,-0.6,·,-19.8,51.0*
COc1ccc(-c2nc(CN3CCN(c4ccccc4OC)CC3)c(C)o2)cc1,0.3,-13.8,-5.3,42.8,-4.5,·
CCCNC(=O)N1[C@@H](CO)[C@H](c2ccc(C3=CCCC3)cc2)[C@@H]1CN(CC)S(=O)(=O)c1ccccc1[N+](=O)[O-],·,·,·,·,-19.4,·
CCOc1ccccc1NC(=O)c1cccc(NC(=O)c2ccco2)c1,57.4*,-34.7,-3.0,-0.6,10.6,30.9
CCOc1cccc(C(=O)Nc2ccc3[nH]ncc3c2)c1,-150.6,-26.7,-8.7,-46.2,-41.5,-63.1
C#CCN1C(=O)[C@]2(NCCc3c2[nH]c2ccc(OC)cc32)c2cc(F)ccc21,·,·,·,·,-8.7,·
CCCCOc1ccccc1NC(=O)c1ccco1,16.9,7.8,-3.5,-6.8,12.1,·
COc1cccc(-c2nc(-c3ccccn3)no2)c1,19.8,-41.3,1.2,-14.3,34.2,·
O/C(=C\c1ccc2ccccc2n1)c1ccc(O)cc1O,-170.0,-185.8,1.4,-76.1,-56.1,-15.3
Nc1ncnc2c1ncn2[C@@H]1O[C@H](C(=O)N[C@@H](CO)c2ccccc2)[C@@H](O)[C@H]1O,·,·,-5.6,·,-26.7,·
Cc1cc(-c2ccc(C)c(S(=O)(=O)N3CCN(c4ccc([N+](=O)[O-])cc4)CC3)c2)on1,54.5*,-9.4,-3.1,-11.3,-8.9,63.5*
SMILES,Jurkat NFkB inh,697 NFkB inh,GalR3 antag,Gli-Sufu antag,COUP-TFII inh,Jurkat NFkB conf
c1ccc(-c2c[nH]c3cccc(C4CCCCC4)c23)cc1,·,·,·,·,-14.4,·
O=C(C1CCCN(S(=O)(=O)c2ccccc2F)C1)N1CCN(Cc2ccccc2)CC1 (stereo not given),·,·,·,·,-12.6,·
COc1ccc(N2CCN(c3ncnc4c3cnn4-c3ccc(C)cc3C)CC2)cc1,36.9,-14.6,0.0,27.8,-11.4,·
CC(C)(C)OC(=O)NCc1ccc(NC(=O)c2nc[nH]c2C(=O)NCCNC(=O)c2[nH]cnc2C(=O)Nc2ccc(CNC(=O)OC(C)(C)C)cc2)cc1,62.2*,15.2,·,4.5,·,35.2
Nc1c(C(=O)Nc2ccc(Cl)c(C(=O)O)c2)sc2nc3c(cc12)CCCC3,13.4,15.8,1.0,13.5,4.1,·
COc1ccc(-c2cc(-c3nnc(SCC(=O)Nc4ccc(-c5nc6ccc(C)cc6s5)cc4)n3N)[nH]n2)cc1,·,·,·,·,-52.9,·
O=C(NCCC1=CCCCC1)NC12CC3CC(CC(C3)C1)C2,-162.4,-150.3,-4.5,-70.5,-28.2,-50.1
CCOc1ccc(OCC)c(NC(=O)CN2CCN(c3cccc(C)c3)C(C)C2)c1 (stereo not given),58.0*,-20.1,-0.3,-7.0,-1.9,19.4
CC1=C(C(=O)Nc2cc(C(=O)NCc3ccccc3)ccc2C)SCCO1,·,·,-4.2,·,-16.8,·
N#CCC[C@H]1CC[C@]2(CCCN(C(=O)c3ccco3)C2)O1,·,·,·,·,-4.4,·
Cc1ccc(CN2CCCCC2C(=O)Nc2ccc(Oc3cccnc3)cc2)o1 (stereo not given),68.7*,-20.5,-1.2,15.2,-3.7,6.5
CCCCNS(=O)(=O)CC1NCc2ccccc21 (stereo not given),·,·,·,·,-3.4,·
Cc1ccc(-n2c(Cc3cccs3)nnc2SCC(=O)Nc2ccccc2-c2ccccc2)cc1,·,·,·,·,-22.2,·
O=Cc1cc2ccccc2nc1SCc1ccc(Cl)cc1,48.9,-2.2,3.5,-27.9,2.3,·
Cc1ccc(CNC(=O)c2ccc(-n3cccc3)cc2)cc1,·,·,-1.0,-10.1,-7.5,·
CC(C)(C)NC(=O)C(c1cccnc1)N(C(=O)c1cccs1)c1ccc(C(C)(C)C)cc1 (stereo not given),·,·,·,·,23.8,·
CCC(C)(C)C(=O)N1CCc2cc(S(=O)(=O)N(C)Cc3ccco3)ccc21,·,·,·,·,-1.5,·
Cc1cc(C)nc(S/C=C/C(=O)c2ccc(F)cc2)n1,69.5*,-155.4,·,·,·,-1.2
CCCCNc1c(-c2ccc(OC)c(Sc3ccc(OC)cc3)c2)nc2cnccn12,1.2,-14.2,-4.3,3.8,-0.5,·
CCCN1CCS(=O)(=O)N(Cc2cn(Cc3ccc(C)cc3)nn2)C(C(=O)OC)C1 (stereo not given),·,·,·,·,-15.3,·
Cc1cccc(-n2ncc3c(NC4CCCCC4)ncnc32)c1,-155.5,-234.9,-4.1,-109.0,-52.5,-147.7
COc1ccc(CNC(=O)c2c(N)[nH]c(C(=O)c3ccccc3)c2-c2ccc3ccccc3c2)cc1OC,·,·,-7.1,·,6.9,·
CCOc1ccc(OCC)c(NC(=O)CN2CCN(c3cccc(C)c3)CC2)c1,20.0,7.5,-5.2,3.3,7.3,·
CC1CN(c2ncnc3c2cnn3-c2ccc(Cl)cc2)CC(C)O1 (stereo not given),-187.3,-196.5,3.3,-59.0,-13.3,-70.8
O=C(NC12CC3CC(CC(C3)C1)C2)c1ccc(-c2cccc(Cl)c2)o1,-137.7,-166.1,-3.8,-5.4,28.3,·
CCN(CC)CCNC(=O)c1ccc(NC(=O)c2ccc(S(=O)(=O)N3CCCCCC3)cc2)cc1,13.7,-3.1,-4.2,12.7,0.9,·
NC(N)=NN=C1CCCCCCCCCCC1,69.0*,-43.7,-2.8,2.6,-4.1,23.6
CO/N=C/C(=N\Nc1ccc(C)cc1)C(=O)c1ccc(OC)cc1,50.9*,-6.2,2.0,5.5,-0.3,32.9

# Bioassay records from PubChem.
